Data published in PubChem BioAssay (NCI).
This is part of a sample that, as a whole, favours compounds with a hit. Of some 79,000 tested, about 15% had one in any assay. Rule as the data show it: active = growth inhibition above about 70%; inactive = the rest.

Columns and labels:
[1] = NCI Yeast Anticancer Drug Screen. Data for the rad50 strain (AID 155);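 also: 0% = growth of vehicle-only cultures of the same strain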; conditions: S. cerevisiae rad50 strain growth inhibition; at 50.0 µM; hits give high values
Procedure, shortened: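 Compounds were tested on a yeast strain with an engineered DNA damage repair alteration; the reported value is growth inhibition normalised to vehicle treatment.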

[2] = NCI Yeast Anticancer Drug Screen. Data for the mec2-1 strain (AID 157); conditions: S. cerevisiae mec2-1 strain, at 50.0 µM, hits give high values
Procedure, shortened: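 Readout is yeast growth inhibition, normalised to vehicle-treated controls, in the mec2-1 strain exposed to compound.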

[3] = NCI Yeast Anticancer Drug Screen. Data for the sgs1 mgt1 strain (AID 161);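 also: 0% = growth of cultures given vehicle only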; conditions: S. cerevisiae sgs1 mgt1 strain, at 50.0 µM, hits give high values
Procedure, shortened: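 This yeast growth screen uses a strain with defined DNA-repair lesions; compound-treated growth is compared with vehicle-treated growth.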

[4] = NCI Yeast Anticancer Drug Screen. Data for the cln2 rad14 strain (AID 165);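 also: 0% = growth equal to vehicle treated cultures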; conditions: S. cerevisiae cln2 rad14 strain, at 50.0 µM, hits give high values
Procedure, shortened: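 Relative to vehicle controls, growth inhibition of compound-treated cln2 rad14 yeast was recorded.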

[5] = NCI Yeast Anticancer Drug Screen. Data for the bub3 strain (AID 167); conditions: S. cerevisiae bub3 mutant strain, at 50.0 µM, hits give high values
Procedure, shortened: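 Growth of a checkpoint-deficient yeast mutant is measured after compound exposure. Values represent inhibition relative to vehicle.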

[6] = NCI Yeast Anticancer Drug Screen. Data for the mlh1 rad18 strain (AID 175); conditions: S. cerevisiae mlh1 rad18 strain growth inhibition; at 50.0 µM; hits give high values
Procedure, shortened: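 Test agents were incubated with a yeast strain of defined genotype (DNA damage repair defect). Inhibition of growth was derived by comparison with vehicle-exposed cultures.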

Measured: growth inhibition

C1CCCCCC2=C(CCCC1)CCCO2
inactive: [1] 7.4% | [2] -7.5% | [3] 2.35% | [4] -19.3% | [5] 10.2% | [6] 0.2%

O=[N+]([O-])c1ccccc1C=Nc1ccc2nc(SCc3ccccc3)sc2c1
inactive: [1] 8.15% | [2] 3.65% | [3] 3.95% | [4] 0.7% | [5] -4% | [6] -16.8%

O=C1c2ccccc2C2CC1c1ccccc12 (stereo unspecified)
inactive: [1] 6.35% | [2] -1.6% | [3] -1.7% | [4] -7.7% | [5] -16.4% | [6] -5.4%

C=CCNC(=O)c1ccc[n+](CC(=O)Nc2ccccc2)c1
inactive: [1] 1% | [2] -9.75% | [3] -1.1% | [4] 9.8% | [5] 2.3% | [6] -7.6%

CSC1=NNC(c2ccccc2)=C(c2ccccc2)S1
inactive: [1] -1.55% | [2] 4.2% | [3] 52% | [4] -31.8% | [5] 59.7% | [6] 0.45%

O=C(NO)Nc1ccc(Cl)cc1
inactive: [1] 12.2% | [2] 8.7% | [3] 2.95% | [4] -2.15% | [5] -9.2% | [6] 1.65%

CCC(=O)NC(C(=O)O)C(C)(C)S (stereo unspecified)
inactive: [1] -0.4% | [2] -3.65% | [3] 0.1% | [4] 5.9% | [5] 2.4% | [6] -3.95%

CCOC(=O)/C(C#N)=C(\C)c1ccc(O)c(OC)c1
inactive: [1] 11.4% | [2] 8.95% | [3] -3.45% | [4] 24.1% | [5] -8.1% | [6] 14.8%

Cc1ccccc1NC(=S)N1CCOCC1
inactive: [1] -4.55% | [2] 14.4% | [3] -10.8% | [4] -68.6% | [5] 14.2% | [6] -6.35%

Cc1ncc(CSC(=N)N)n1Cc1ccccc1
inactive: [1] -33.6% | [2] -11.4% | [3] -6.55% | [4] -17.6% | [5] -11.1% | [6] -23.9%

COc1ccccc1Cn1nc(OC)c2cc([N+](=O)[O-])ccc21
inactive: [1] 27.6% | [2] 30.6% | [3] -6.1% | [4] 2.05% | [5] -17.9% | [6] -64.7%

CCC(=N)C(c1ccccc1)(c1ccccc1)C(C)CN(C)C (stereo unspecified)
inactive: [1] 23.6% | [2] -7.3% | [3] -2.4% | [4] -4.75% | [5] -9.15% | [6] 13.7%

COC(=O)C1C2CC3C(C2=O)C31 (stereo unspecified)
inactive: [1] 6.45% | [2] -4.7% | [3] 4.45% | [4] 21.1% | [5] 20.4% | [6] 6.85%

Nc1ccc(C2NC(=O)Cc3c2ccc2ccccc32)cc1 (stereo unspecified)
inactive: [1] 9.8% | [2] 9.7% | [3] 7.45% | [4] -43.4% | [5] 10.3% | [6] 13.6%

O=S(=O)(O)C(O)Cc1cccc2ccccc12 (stereo unspecified)
inactive: [1] 2.2% | [2] -8.25% | [3] 1.3% | [4] -40.2% | [5] -17.8% | [6] -0.3%

O=C(C[n+]1cccc(C(=O)Nc2ccc(Cl)cc2)c1)Nc1ccccc1
inactive: [1] -10.9% | [2] -13.7% | [3] -2.45% | [4] 15.2% | [5] -4.35% | [6] 0.65%

Nc1ncnc2nc(SC3OC(CO)C(O)C(O)C3O)[nH]c12 (stereo unspecified)
inactive: [1] 10.2% | [2] -9.65% | [3] 9.9% | [4] -9% | [5] 12.8% | [6] 2.85%

Cc1cc(NC(=O)C(=O)Cc2cnc3ccccc3n2)c(S(=O)(=O)O)cc1Cl
inactive: [1] 1.45% | [2] 12.8% | [3] -2.7% | [4] -23% | [5] -11.2% | [6] -7.8%

Cn1c(=O)c2c(nc(C(c3ccccc3)c3ccccc3)n2C)n(C)c1=O
inactive: [1] -11.3% | [2] -25.5% | [3] -3.55% | [4] -33.5% | [5] 6.25% | [6] -18.6%

CCN(CC)c1cc2c3c(c1)CCCN3CCC2
inactive: [1] -20.9% | [2] -27.9% | [3] -3.85% | [4] 2.55% | [5] -8.1% | [6] -0.65%

COC(=O)C1(C(=O)OC)C/C(C)=C(/C)SCCCS1
inactive: [1] -12.7% | [2] -5.6% | [3] -14.8% | [4] 19.9% | [5] -23.1% | [6] -26.4%
